# Assay results published in ChEMBL document CHEMBL1961873, “Compounds: GSK PKIS; Assays: Nanosyn kinase panel” (2012).
# Where “and” joins values, the source holds several entries; their conditions need not be identical. Identical values can stand only once.
# Biological target: Ribosomal protein S6 kinase alpha-5 (Homo sapiens) (UniProt O75582);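 note: mean inhibition of MSK1, from screening of the GSK PKIS inhibitor set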
# Conditions: at 1 µM
# Ribosomal protein S6 kinase alpha-5 (Homo sapiens), sequence (O75582 whole entry, looked up): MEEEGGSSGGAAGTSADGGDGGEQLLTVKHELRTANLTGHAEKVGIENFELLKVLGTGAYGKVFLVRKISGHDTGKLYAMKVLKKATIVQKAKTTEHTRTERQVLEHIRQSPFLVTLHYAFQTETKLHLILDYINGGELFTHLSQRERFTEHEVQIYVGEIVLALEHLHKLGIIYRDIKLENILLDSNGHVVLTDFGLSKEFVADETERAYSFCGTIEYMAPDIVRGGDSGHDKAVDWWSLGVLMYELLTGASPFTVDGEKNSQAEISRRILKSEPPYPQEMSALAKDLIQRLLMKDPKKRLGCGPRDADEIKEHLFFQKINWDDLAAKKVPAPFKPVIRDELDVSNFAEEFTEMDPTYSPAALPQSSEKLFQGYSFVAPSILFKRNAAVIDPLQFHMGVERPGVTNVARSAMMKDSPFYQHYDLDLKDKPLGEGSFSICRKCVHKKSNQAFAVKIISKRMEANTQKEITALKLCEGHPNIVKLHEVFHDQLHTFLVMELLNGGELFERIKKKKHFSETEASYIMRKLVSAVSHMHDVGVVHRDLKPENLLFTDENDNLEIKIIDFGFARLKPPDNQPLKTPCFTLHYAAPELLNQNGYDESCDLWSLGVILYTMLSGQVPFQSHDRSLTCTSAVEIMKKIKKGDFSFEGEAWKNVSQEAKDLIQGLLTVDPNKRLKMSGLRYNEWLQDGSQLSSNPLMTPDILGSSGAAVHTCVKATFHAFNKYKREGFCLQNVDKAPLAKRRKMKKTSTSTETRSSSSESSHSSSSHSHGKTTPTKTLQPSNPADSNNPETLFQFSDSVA
row,Structure (SMILES),inhibition
1,c1cnn2ncc(-c3ccnc(NCCCN4CCOCC4)n3)c2c1,6.41%
2,CS(=O)(=O)CCNCc1ccoc1-c1ccc2ncnc(Nc3ccc(OCc4ccccc4)cc3)c2c1,-2.16%
3,COc1ccccc1-c1cc(/C=C2\C(=O)Nc3ncc(Br)cc32)cc(Br)c1O,1.75%
4,CN(C)CCNC(=O)Nc1ccc(N(C)c2ccnc(Nc3ccc(CS(C)(=O)=O)cc3)n2)cc1,3.31%
5,N#Cc1cccc(Nc2ncc(-c3ccccc3)o2)c1,2.21%
6,Cc1nnc(-c2cccc(-c3ccc(C(=O)NCC4CC4)cc3)c2)o1,3.95%
7,CCN1CCC(C(=O)Nc2n[nH]c3nnc(-c4cccc(F)c4F)cc23)CC1,-2.44%
8,FC(F)(F)CNc1nccc(-c2cnn3ncccc23)n1,1.09%
9,c1ccc(-c2n[nH]cc2-c2ccnc(-c3ccc(OCCn4ccnc4)cc3)c2)nc1,-0.29%
10,COc1cccc(Nc2nccc(-c3cnn4ncccc34)n2)c1,4.32%
11,CS(=O)(=O)CCNCc1ccc(-c2ccc3ncnc(Nc4ccc(OCc5ccccc5)cc4)c3c2)o1,0.66%
12,CN1CCN(Cc2ccc(-c3cc4ncnc(Nc5ccc(OCc6cccc(F)c6)c(Cl)c5)c4s3)o2)CC1,6.3% and 5.71%
13,O=C(O[C@H]1CN[C@H](C#Cc2cc3ncnc(Nc4ccc5c(cnn5Cc5ccccc5)c4)c3s2)C1)N1CCOCC1,-2.26%
14,O=C(O[C@H]1CN[C@H](C#Cc2cc3ncnc(Nc4ccc5c(ccn5Cc5cc(F)ccc5F)c4)c3s2)C1)N1CCOCC1,-0.4%
15,CS(=O)(=O)Nc1ccc(-c2ccc3c(NC(=O)C4CC4)n[nH]c3c2)cc1,5.67%
16,O=C(Nc1n[nH]c2nnc(-c3cccnc3)cc12)C1CC1,-0.64%

row,Structure (SMILES),inhibition
1,COc1ccc(Nc2ncc(-c3ccccc3)o2)cc1OC,1.73%
2,COc1ccc(-c2nn3ncccc3c2-c2ccnc(Nc3ccc(F)c(F)c3)n2)cc1,6.45%
3,OCCCNc1nccc(-c2c(-c3ccc(F)cc3)nn3cc(C(F)(F)F)ccc23)n1,4.76%
4,CC1(C)CC(n2cnc(-c3ccc(F)cc3)c2-c2ccnc(N)n2)CC(C)(C)N1,-2.36%
5,Cc1cc(O)cc(C)c1/C=C/c1cncc(C(N)=O)c1,2.9%
6,CN1CCC(n2cnc(-c3ccc(F)cc3)c2-c2ccnc(NCCO)n2)CC1,4.7%
7,O=C1Nc2ccccc2/C1=C1\CCc2cc(O)ccc21,10.1%
8,CC1=C(C(=O)Nc2ccc3[nH]ncc3c2)C(c2ccc(F)cc2)N=C(c2ccc(C(F)(F)F)nc2)N1 (configuration not stated),19.2%
9,COC(=O)Nc1nc2ccc(Oc3ccc(NC(=O)Nc4cc(C(F)(F)F)ccc4F)cc3)cc2s1,0.93%
10,Cn1c(-c2nonc2N)nc2cnccc21,72.4%
11,CNC(=O)c1ncccc1Nc1nc(Nc2cc3c(cc2OC)CCCN3C(=O)CN(C)C)nc2[nH]ccc12,3.98%
12,COc1c(C(N)=O)cc(-c2ccc(Cl)cc2)cc1-c1ccc(S(N)(=O)=O)cc1,3.81%
13,CS(=O)(=O)CCNCc1ccc(-c2ccc3ncnc(Nc4ccc(OCc5cccc(C(F)(F)F)c5)cc4)c3c2)o1,3.88%
14,NC(=O)c1ccc2c(-c3ccnc(NCCCO)n3)c(-c3ccc(F)cc3)nn2c1,8.01%
15,COc1cc(Nc2ncc(-c3ccccc3)o2)cc(OC)c1,-0.44%

# Biological target: Ribosomal protein S6 kinase alpha-4 (Homo sapiens) (UniProt O75676);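 note: values are mean inhibition of MSK2, from GSK PKIS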
# Conditions: at 0.1 µM
# Ribosomal protein S6 kinase alpha-4 (Homo sapiens), sequence (O75676 whole entry, looked up): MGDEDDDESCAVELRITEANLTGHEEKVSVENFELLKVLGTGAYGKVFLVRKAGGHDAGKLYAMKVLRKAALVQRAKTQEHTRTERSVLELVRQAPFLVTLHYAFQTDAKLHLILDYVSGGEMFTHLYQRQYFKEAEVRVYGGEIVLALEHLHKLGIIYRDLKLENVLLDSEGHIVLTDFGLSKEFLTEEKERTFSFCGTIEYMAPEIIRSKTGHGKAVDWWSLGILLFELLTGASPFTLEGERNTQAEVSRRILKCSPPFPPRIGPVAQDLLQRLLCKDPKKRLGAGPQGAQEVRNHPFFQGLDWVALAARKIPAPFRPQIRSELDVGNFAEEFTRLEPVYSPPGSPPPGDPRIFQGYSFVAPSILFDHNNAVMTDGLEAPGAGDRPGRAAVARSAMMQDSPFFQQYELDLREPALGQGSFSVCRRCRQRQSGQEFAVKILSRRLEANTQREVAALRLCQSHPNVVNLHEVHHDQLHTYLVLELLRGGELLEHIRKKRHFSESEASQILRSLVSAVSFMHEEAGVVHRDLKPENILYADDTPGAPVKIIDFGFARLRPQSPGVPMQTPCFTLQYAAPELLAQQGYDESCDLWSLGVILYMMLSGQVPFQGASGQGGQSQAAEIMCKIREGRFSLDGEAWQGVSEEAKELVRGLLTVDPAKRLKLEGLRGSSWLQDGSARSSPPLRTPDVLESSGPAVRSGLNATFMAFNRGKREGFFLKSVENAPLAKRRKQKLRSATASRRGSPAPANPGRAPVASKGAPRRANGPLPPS
row,Structure (SMILES),inhibition
1,c1cnn2ncc(-c3ccnc(NCCCN4CCOCC4)n3)c2c1,5.88%
2,CS(=O)(=O)CCNCc1ccoc1-c1ccc2ncnc(Nc3ccc(OCc4ccccc4)cc3)c2c1,0.88%
3,COc1ccccc1-c1cc(/C=C2\C(=O)Nc3ncc(Br)cc32)cc(Br)c1O,1.76%
4,CN(C)CCNC(=O)Nc1ccc(N(C)c2ccnc(Nc3ccc(CS(C)(=O)=O)cc3)n2)cc1,3.22%
5,N#Cc1cccc(Nc2ncc(-c3ccccc3)o2)c1,1%
6,Cc1nnc(-c2cccc(-c3ccc(C(=O)NCC4CC4)cc3)c2)o1,3.13%
7,CCN1CCC(C(=O)Nc2n[nH]c3nnc(-c4cccc(F)c4F)cc23)CC1,0.41%
8,FC(F)(F)CNc1nccc(-c2cnn3ncccc23)n1,2.33%
9,c1ccc(-c2n[nH]cc2-c2ccnc(-c3ccc(OCCn4ccnc4)cc3)c2)nc1,0.76%
10,COc1cccc(Nc2nccc(-c3cnn4ncccc34)n2)c1,1.62%
11,CS(=O)(=O)CCNCc1ccc(-c2ccc3ncnc(Nc4ccc(OCc5ccccc5)cc4)c3c2)o1,3.06%
12,CN1CCN(Cc2ccc(-c3cc4ncnc(Nc5ccc(OCc6cccc(F)c6)c(Cl)c5)c4s3)o2)CC1,1.66% and 2.85%
13,O=C(O[C@H]1CN[C@H](C#Cc2cc3ncnc(Nc4ccc5c(cnn5Cc5ccccc5)c4)c3s2)C1)N1CCOCC1,0.14%
14,O=C(O[C@H]1CN[C@H](C#Cc2cc3ncnc(Nc4ccc5c(ccn5Cc5cc(F)ccc5F)c4)c3s2)C1)N1CCOCC1,2.95%
15,CS(=O)(=O)Nc1ccc(-c2ccc3c(NC(=O)C4CC4)n[nH]c3c2)cc1,-1%
16,O=C(Nc1n[nH]c2nnc(-c3cccnc3)cc12)C1CC1,-0.31%

row,Structure (SMILES),inhibition
1,COc1ccc(Nc2ncc(-c3ccccc3)o2)cc1OC,1.03%
2,COc1ccc(-c2nn3ncccc3c2-c2ccnc(Nc3ccc(F)c(F)c3)n2)cc1,3.37%
3,OCCCNc1nccc(-c2c(-c3ccc(F)cc3)nn3cc(C(F)(F)F)ccc23)n1,2.6%
4,CC1(C)CC(n2cnc(-c3ccc(F)cc3)c2-c2ccnc(N)n2)CC(C)(C)N1,2.08%
5,Cc1cc(O)cc(C)c1/C=C/c1cncc(C(N)=O)c1,1.67%
6,CN1CCC(n2cnc(-c3ccc(F)cc3)c2-c2ccnc(NCCO)n2)CC1,1.86%
7,O=C1Nc2ccccc2/C1=C1\CCc2cc(O)ccc21,16.3%
8,CC1=C(C(=O)Nc2ccc3[nH]ncc3c2)C(c2ccc(F)cc2)N=C(c2ccc(C(F)(F)F)nc2)N1 (configuration not stated),2.12%
9,COC(=O)Nc1nc2ccc(Oc3ccc(NC(=O)Nc4cc(C(F)(F)F)ccc4F)cc3)cc2s1,1.67%
10,Cn1c(-c2nonc2N)nc2cnccc21,7.86%
11,CNC(=O)c1ncccc1Nc1nc(Nc2cc3c(cc2OC)CCCN3C(=O)CN(C)C)nc2[nH]ccc12,2.93%
12,COc1c(C(N)=O)cc(-c2ccc(Cl)cc2)cc1-c1ccc(S(N)(=O)=O)cc1,3.65%
13,CS(=O)(=O)CCNCc1ccc(-c2ccc3ncnc(Nc4ccc(OCc5cccc(C(F)(F)F)c5)cc4)c3c2)o1,1.66%
14,NC(=O)c1ccc2c(-c3ccnc(NCCCO)n3)c(-c3ccc(F)cc3)nn2c1,1.44%
15,COc1cc(Nc2ncc(-c3ccccc3)o2)cc(OC)c1,2.85%
